Measurements reported in PubChem BioAssay AID1159580 (chemical genetic matrix, 2015).
The whole screen tested about 5,500 compounds, of which about 2,000 (36%) were called active. About 18% were inconclusive and are not listed. Cut-off read from the data, not from the text of the source: active = normalized growth mostly below about 0.91 (no sharp cut-off); inconclusive = no clear call, values can overlap the other calls; inactive = mostly above about 0.92. Some of the results follow.

Experiment: chemical genetic growth profiling, strain panel (AID 1159580);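 note: tested at 20 µM; growth read once vehicle control cultures reached saturation at 30 °C; 1 = growth at the plate median or of vehicle wells; lower values mean less growth of the strain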
Conditions: growth OD

Measured: normalized growth

Clc1ccc(COC(Cn2ccnc2)c2ccc(Cl)cc2Cl)cc1 (stereo unspecified)
active: S. cerevisiae deletion strains, locus YJR066W, strain TOR1, active compounds read low 0.00125 | S. cerevisiae deletion strains, locus YJR075W, strain HOC1, active compounds read low 0.0611 | S. cerevisiae deletion strains, locus YKL009W, strain mrt4, active compounds read low 0.0921 | S. cerevisiae deletion strains, locus YKL068W, active compounds read low 0.0732 | S. cerevisiae deletion strains, locus YKL085W, strain MDH1 (second series), active compounds read low 0.0674 | S. cerevisiae deletion strains, locus YKL085W, strain MDH1, active compounds read low 0.0674 | S. cerevisiae deletion strains, locus YKL160W, strain elf1, active compounds read low 0.0682 | S. cerevisiae deletion strains, locus YKL190W, strain CNB1, active compounds read low 0.0459 | S. cerevisiae deletion strains, locus YKR001C, strain vps1, active compounds read low 0.0628 | S. cerevisiae deletion strains, locus YKR026C, strain gcn3, active compounds read low 0.0617 | S. cerevisiae deletion strains, locus YKR091W, strain srl3, active compounds read low 0.0578 | S. cerevisiae deletion strains, locus YLL001W, strain dnm1, active compounds read low 0.0616 | S. cerevisiae deletion strains, locus YLL026W, active compounds read low 0.0557 | S. cerevisiae deletion strains, locus YLL041C, strain sdh2, active compounds read low 0.0556 | S. cerevisiae deletion strains, locus YLR027C, strain aat2, active compounds read low 0.0535 | S. cerevisiae deletion strains, locus YLR039C, strain RIC1, active compounds read low 0.0808 | S. cerevisiae deletion strains, locus YLR058C, strain SHM2, active compounds read low 0.0475 | S. cerevisiae deletion strains, locus YLR102C, strain apc9, active compounds read low 0.0627 | S. cerevisiae deletion strains, locus YLR113W, strain HOG1, active compounds read low 0.128 | S. cerevisiae deletion strains, locus YLR221C, strain rsa3, active compounds read low 0.0566 | S. cerevisiae deletion strains, locus YLR258W, strain gsy2, active compounds read low 0.0569 | S. cerevisiae deletion strains, locus YLR262C, strain YPT6 (second series), active compounds read low 0.0789 | S. cerevisiae deletion strains, locus YLR262C, strain YPT6, active compounds read low 0.112 | S. cerevisiae deletion strains, locus YLR268W, strain sec22, active compounds read low 0.0635 | S. cerevisiae deletion strains, locus YLR320W, strain mms22, active compounds read low 0.139 | S. cerevisiae deletion strains, locus YLR330W, strain CHS5, active compounds read low 0.0517 | S. cerevisiae deletion strains, locus YLR342W, strain FKS1 (second series), active compounds read low 0.0624 | S. cerevisiae deletion strains, locus YLR342W, strain FKS1, active compounds read low 0.0696 | S. cerevisiae deletion strains, locus YLR357W, strain rsc2, active compounds read low 0.121 | S. cerevisiae deletion strains, locus YLR370C, strain arc18, active compounds read low 0.0609 | S. cerevisiae deletion strains, locus YLR371W, strain rom2, active compounds read low 0.0612 | S. cerevisiae deletion strains, locus YLR384C, strain iki3, active compounds read low 0.0595 | S. cerevisiae deletion strains, locus YLR418C, strain cdc73, active compounds read low 0.089 | S. cerevisiae deletion strains, locus YML016C, strain PPZ1, active compounds read low 0.046 | S. cerevisiae deletion strains, locus YML032C, strain rad52, active compounds read low 0.0629 | S. cerevisiae deletion strains, locus YML120C, strain ndi1, active compounds read low 0.0559 | S. cerevisiae deletion strains, locus YML124C, strain tub3, active compounds read low 0.06 | S. cerevisiae deletion strains, locus YMR058W, strain fet3, active compounds read low 0.0614 | S. cerevisiae deletion strains, locus YMR078C, strain ctf18, active compounds read low 0.0711 | S. cerevisiae deletion strains, locus YMR125W, strain sto1, active compounds read low 0.0771 | S. cerevisiae deletion strains, locus YMR129W, active compounds read low 0.0559 | S. cerevisiae deletion strains, locus YMR205C, strain PFK2, active compounds read low 0.0917 | S. cerevisiae deletion strains, locus YMR223W, strain ubp8, active compounds read low 0.0593 | S. cerevisiae deletion strains, locus YMR231W, strain pep5, active compounds read low 0.125 | S. cerevisiae deletion strains, locus YMR263W, strain SAP30, active compounds read low 0.055 | S. cerevisiae deletion strains, locus YMR307W, strain GAS1, active compounds read low 0.123 | S. cerevisiae deletion strains, locus YNL067W, strain RPL9B, active compounds read low 0.0483 | S. cerevisiae deletion strains, locus YNL071W, strain lat1, active compounds read low 0.0586 | S. cerevisiae deletion strains, locus YNL128W, strain TEP1, active compounds read low 0.0622 | S. cerevisiae deletion strains, locus YNL153C, strain GIM3, active compounds read low 0.0497 | S. cerevisiae deletion strains, locus YNL183C, strain NPR1, active compounds read low -0.00516 | S. cerevisiae deletion strains, locus YNL209W, strain ssb2, active compounds read low 0.0633 | S. cerevisiae deletion strains, locus YNL233W, strain BNI4, active compounds read low 0.0542 | S. cerevisiae deletion strains, locus YNL248C, strain rpa49, active compounds read low 0.0786 | S. cerevisiae deletion strains, locus YNL250W, strain rad50, active compounds read low 0.0799 | S. cerevisiae deletion strains, locus YNL271C, strain bni1, active compounds read low 0.0793 | S. cerevisiae deletion strains, locus YNL298W, strain CLA4, active compounds read low 0.0698 | S. cerevisiae deletion strains, locus YNL307C, strain MCK1, active compounds read low 0.0676 | S. cerevisiae deletion strains, locus YNL322C, strain KRE1 (second series), active compounds read low 0.067 | S. cerevisiae deletion strains, locus YNR049C, strain mso1, active compounds read low 0.0571 | S. cerevisiae deletion strains, locus YNR052C, strain pop2, active compounds read low 0.0609 | S. cerevisiae deletion strains, locus YOL006C, strain TOP1, active compounds read low 0.104 | S. cerevisiae deletion strains, locus YOL012C, strain htz1 0.142 | S. cerevisiae deletion strains, locus YOL147C, strain pex11, active compounds read low 0.0571 | S. cerevisiae deletion strains, locus YOR001W, strain rrp6, active compounds read low 0.0678 | S. cerevisiae deletion strains, locus YOR061W, strain CKA2, active compounds read low 0.0453 | S. cerevisiae deletion strains, locus YOR069W, strain VPS5, active compounds read low 0.0468 | S. cerevisiae deletion strains, locus YOR070C, strain gyp1, active compounds read low 0.0583 | S. cerevisiae deletion strains, locus YOR080W, strain dia2, active compounds read low 0.0655 | S. cerevisiae deletion strains, locus YOR083W, strain WHI5, active compounds read low 0.0646 | S. cerevisiae deletion strains, locus YOR106W, strain vam3, active compounds read low 0.0717 | S. cerevisiae deletion strains, locus YOR136W, strain idh2, active compounds read low 0.0693 | S. cerevisiae deletion strains, locus YOR144C, strain elg1, active compounds read low 0.0562 | S. cerevisiae deletion strains, locus YOR184W, strain ser1, active compounds read low 0.0649 | S. cerevisiae deletion strains, locus YOR231W, strain MKK1, active compounds read low 0.119 | S. cerevisiae deletion strains, locus YOR265W, strain rbl2, active compounds read low 0.0574 | S. cerevisiae deletion strains, locus YOR270C, strain vph1, active compounds read low 0.104 | S. cerevisiae deletion strains, locus YOR290C, strain snf2, active compounds read low 0.0649 | S. cerevisiae deletion strains, locus YOR316C, strain cot1, active compounds read low 0.0595 | S. cerevisiae deletion strains, locus YPL051W, strain arl3, active compounds read low 0.0626 | S. cerevisiae deletion strains, locus YPL078C, strain atp4, active compounds read low 0.0787 | S. cerevisiae deletion strains, locus YPL106C, strain sse1, active compounds read low 0.0958 | S. cerevisiae deletion strains, locus YPL240C, strain hsp82, active compounds read low 0.0557 | S. cerevisiae deletion strains, locus YPL241C, strain CIN2, active compounds read low 0.0472 | S. cerevisiae deletion strains, locus YPL256C, strain CLN2, active compounds read low 0.127 | S. cerevisiae deletion strains, locus YPR119W, strain clb2, active compounds read low 0.062 | S. cerevisiae deletion strains, locus YPR141C, strain kar3, active compounds read low 0.0789 | S. cerevisiae deletion strains, locus YPR163C, strain tif3, active compounds read low 0.0707 | S. cerevisiae deletion strains, locus YPR167C, strain met16, active compounds read low 0.0615 | S. cerevisiae deletion strains, strain wtn01, active compounds read low 0.0584 | S. cerevisiae strains, strain wild type, active compounds read low 0.0556
